Experimental data as given in PubChem BioAssay (Tox21).
Inconclusive results are not listed. Active and inactive are the calls of the source. Unless noted, calls come from the whole dose curve; as a rule, active = well fitted curve in the direction sought with a large enough effect in the repeat runs; inconclusive = weak or mixed curves; inactive = no such curve, though single readings can be large; an effect the other way counts as inactive or inconclusive.

Tests used:
[1] = qHTS assay to identify small molecule antagonists of the peroxisome proliferator-activated receptor delta (PPARd) signaling pathway - cell viability counter screen (AID 743213); note: nearly all actives have a fitted effect of over 50% in size
Outline: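 Cytotoxicity counter screen: CellTiter-Glo luminescence read 30 min after addition, in the same wells as the reporter assay. There, PPARd UAS-bla HEK293H cells (3000/well) were treated 17 h at 37 C with compound and 300 nM L165041.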

[2] = biological target: Bile acid receptor (Homo sapiens) (UniProt Q96RI1); test: qHTS assay to identify small molecule antagonists of the farnesoid-X-receptor (FXR) signaling pathway (AID 743217; active = well fitted inhibition curve with a large enough effect in the signal ratio in the repeat runs, not every such curve was filed as active; the % refers to the signal ratio)
Outline: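 Beta-lactamase reporter under UAS control in HEK 293T cells; compound exposure 16 h at 37 °C in the presence of chenodeoxycholic acid (50 uM final); signal from B/G FRET substrate after 2 h at room temperature.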

[3] = biological target: Bile acid receptor (Homo sapiens) (UniProt Q96RI1); test: qHTS assay to identify small molecule agonists of the farnesoid-X-receptor (FXR) signaling pathway (AID 743220; active = well fitted activation curve with a large enough effect in the signal ratio in the repeat runs, not every such curve was filed as active; the % refers to the signal ratio)
Outline: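 Beta-lactamase reporter under UAS control in GeneBLAzer FXR HEK 293T cells (5000/well) measured with LiveBLAzer FRET substrate after 2 h at room temperature. Compound exposure lasted 16 h at 37C.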

[4] = qHTS assay to identify small molecule antagonists of the farnesoid-X-receptor (FXR) signaling pathway - cell viability counter screen (AID 743221; active = well fitted cell-killing curve with a large enough effect in the repeat runs, not every such curve was filed as active; note: nearly all actives have a fitted effect of over 50% in size)
Outline: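 GeneBLAzer FXR-UAS-bla HEK 293T cells, compound plus chenodeoxycholic acid (50 uM final), 16 h at 37 C. CellTiter-Glo added to the same wells after the beta-lactamase read; luminescence read after 30 min at room temperature as viability.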

[5] = biological target: Vitamin D3 receptor (Homo sapiens) (UniProt P11473); test: qHTS assay to identify small molecule agonists of the vitamin D receptor (VDR) signaling pathway (AID 743222; calls by dose curve)
Outline: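 Agonist activity measured in VDR-bla reporter cells. Exposure 16 h, 37C, 5% CO2; detection by B/G FRET substrate, 2 h RT.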

[6] = biological target: Vitamin D3 receptor (Homo sapiens) (UniProt P11473); test: qHTS assay to identify small molecule antagonists of the vitamin D receptor (VDR) signaling pathway (AID 743223; active = well fitted inhibition curve with a large enough effect in the signal ratio in the repeat runs, not every such curve was filed as active; the % refers to the signal ratio)
Outline: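 VDR-bla cells were treated with compound plus 3 nM final 1alpha,25-dihydroxyvitamin D3 for 16 h at 37C. Beta-lactamase reporter read by B/G FRET substrate fluorescence after 2 h at room temperature. qHTS format.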

[7] = qHTS assay to identify small molecule agonists of the vitamin D receptor (VDR) signaling pathway - cell viability counter screen (AID 743224); note: series mostly up to about 63 µM; nearly all actives have a fitted effect of over 50% in size
Outline: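 VDR-bla cell line, quantitative HTS format; 16 h compound incubation (37C, 5% CO2); ATP-based CellTiter-Glo luminescence measured in the reporter assay wells.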

[8] = qHTS assay to identify small molecule antagonists of the vitamin D receptor (VDR) signaling pathway - cell viability counter screen (AID 743225); note: nearly all actives have a fitted effect of over 50% in size
Outline: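 VDR-UAS-bla HEK 293T cells were plated and incubated 4 h at 37C, then dosed with compound plus 3 nM (final) 1-alpha,25-dihydroxyvitamin D3 for 16 h. After the 2 h beta-lactamase read, viability in the same wells was read as CellTiter-Glo luminescence after 30 min at room temperature.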

[9] = qHTS assay to identify small molecule agonists of the NFkB signaling pathway - cell viability counter screen (AID 1159515; calls by dose curve; note: series mostly up to about 61 µM; nearly all actives have a fitted effect of over 55% in size)
Outline: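 Viability in NFkB-bla ME-180 cells was measured by CellTiter-Glo luminescence, 30 min room temperature, in wells already treated 5 hr with compounds and read for reporter FRET.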

[10] = qHTS assay to identify small molecule agonists of the endoplasmic reticulum stress response signaling pathway (AID 1159516; active = well fitted activation curve with a large enough effect in the signal ratio in the repeat runs, not every such curve was filed as active; the % refers to the signal ratio)
Outline: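 ER stress element reporter (bla) in HeLa. 1,500 cells/well, overnight attachment; 5 hr compound; 2 hr RT substrate; dual-emission fluorescence.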

[11] = qHTS assay to identify small molecule agonists of the endoplasmic reticulum stress response signaling pathway - cell viability counter screen (AID 1159517; calls by dose curve)
Outline: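 Cells, HeLa ESRE-bla; density, 1,500/well; dosing, 5 hr at 37 C, 5% CO2; readout, CellTiter-Glo luminescence after 30 min RT.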

[12] = qHTS assay to identify small molecule antagonists of the retinoid-related orphan receptor gamma (ROR-gamma) signaling pathway - cell viability counter screen (AID 1159520); note: nearly all actives have a fitted effect of over 50% in size
Outline: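 Cytotoxicity was read from cellular ATP (CellTiter-Glo luminescence) after 16 hr at 37 C with 1 uM doxycycline induction. The inducer was added 2 hr after compound transfer to Tet-on ROR gamma CHO cells.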

[13] = biological target: Nuclear receptor ROR-gamma (Homo sapiens) (UniProt P51449); test: qHTS assay to identify small molecule antagonists of the retinoid-related orphan receptor gamma (ROR-gamma) signaling pathway (AID 1159521)
Outline: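 Tet-on ROR-gamma CHO cells with ROR response element-luciferase reporter; compounds added 2 hr before 1 uM doxycycline induction, then 16 hr at 37 C. Antagonism scored as decreased ONE-Glo luminescence.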

[14] = qHTS assay to identify small molecule agonists of the AP-1 signaling pathway - cell viability counter screen (AID 1159525; calls by dose curve; note: nearly all actives have a fitted effect of over 55% in size)
Outline: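 Luminescent ATP readout (Cell Titer Glo, 30 min RT), normalised to DMSO and tetra n-octyl ammonium bromide controls. Cells were ME-180 AP-1-bla in 0.5% dialyzed FBS Opti-MEM, with a 5 h, 37 °C compound exposure.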

[15] = qHTS assay to identify small molecule agonists of the AP-1 signaling pathway (AID 1159526; calls by dose curve)
[16] = biological target: Retinoic acid receptor RXR-alpha (Homo sapiens) (UniProt P19793); test: qHTS assay to identify small molecule agonists of the RXR signaling pathway (AID 1159527; calls by dose curve; note: nearly all actives have a fitted effect of over 35% in size)
Outline: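 GeneBLAzer RXR-alpha-UAS-bla HEK 293T cells in 2% charcoal-stripped FBS medium were exposed to compounds for 16 hr at 37 C in agonist mode. Beta-lactamase reporter read as 460/530 nm FRET ratio after 2 hr substrate loading.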

[17] = qHTS assay to identify small molecule agonists of the peroxisome proliferator-activated receptor delta (PPARd) signaling pathway - cell viability counter screen (AID 743211); note: nearly all actives have a fitted effect of over 55% in size
Outline: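 PPARd-bla HEK293H cells (3000/well) were pre-incubated 5 h at 37 C, then exposed to compound for 17 h at 37 C. After 2 h with LiveBLAzer substrate, CellTiter-Glo was added to the same wells; luminescence read after 30 min at room temperature.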

[18] = biological target: Peroxisome proliferator-activated receptor delta (Homo sapiens) (UniProt Q03181); test: qHTS assay to identify small molecule agonists of the peroxisome proliferator-activated receptor delta (PPARd) signaling pathway (AID 743212; calls by dose curve)
Outline: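 HEK293H UAS-bla reporter cells, human PPARd system; compounds delivered in DMSO after 5 h plating, then at 37 C. Beta-lactamase FRET read, 2 h RT substrate step.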

[19] = qHTS assay to identify small molecule agonists of the farnesoid-X-receptor (FXR) signaling pathway - cell viability counter screen (AID 743218); note: nearly all actives have a fitted effect of over 45% in size
Outline: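 In GeneBLAzer FXR-UAS-bla HEK 293T cells, compounds act for 16 h at 37 C. Cell viability is then scored in the reporter wells by CellTiter-Glo, 30 min at RT, luminescence.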

[20] = biological target: Peroxisome proliferator-activated receptor delta (Homo sapiens) (UniProt Q03181); test: qHTS assay to identify small molecule antagonists of the peroxisome proliferator-activated receptor delta (PPARd) signaling pathway (AID 743215; active = well fitted inhibition curve with a large enough effect in the signal ratio in the repeat runs, not every such curve was filed as active; the % refers to the signal ratio;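 note: cells stimulated with agonist L165041 at 300 nM final during compound exposure; series mostly up to about 62 µM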)
Outline: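 Antagonist-mode beta-lactamase reporter screen: HEK293H cells with UAS-bla under PPARd control, stimulated by 300 nM L165041 (final) alongside test compound for 17 h at 37 C, then FRET fluorescence after 2 h substrate incubation.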

Measured: Potency

Sequence of Retinoic acid receptor RXR-alpha (Homo sapiens) (P19793 whole entry, looked up): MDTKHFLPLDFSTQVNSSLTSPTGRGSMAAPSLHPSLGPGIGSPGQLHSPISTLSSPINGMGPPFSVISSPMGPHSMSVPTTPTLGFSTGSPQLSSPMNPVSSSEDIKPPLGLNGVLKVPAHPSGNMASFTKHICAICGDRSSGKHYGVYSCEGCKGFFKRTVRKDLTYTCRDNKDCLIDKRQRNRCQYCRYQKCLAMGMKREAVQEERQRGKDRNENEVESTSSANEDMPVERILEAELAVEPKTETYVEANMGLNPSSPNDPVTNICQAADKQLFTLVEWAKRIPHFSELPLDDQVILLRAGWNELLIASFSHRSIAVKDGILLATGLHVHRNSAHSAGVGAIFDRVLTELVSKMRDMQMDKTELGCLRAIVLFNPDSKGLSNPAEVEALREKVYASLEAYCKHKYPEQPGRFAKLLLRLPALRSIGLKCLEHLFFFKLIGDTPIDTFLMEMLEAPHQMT
Sequence of Bile acid receptor (Homo sapiens) (Q96RI1 whole entry, looked up): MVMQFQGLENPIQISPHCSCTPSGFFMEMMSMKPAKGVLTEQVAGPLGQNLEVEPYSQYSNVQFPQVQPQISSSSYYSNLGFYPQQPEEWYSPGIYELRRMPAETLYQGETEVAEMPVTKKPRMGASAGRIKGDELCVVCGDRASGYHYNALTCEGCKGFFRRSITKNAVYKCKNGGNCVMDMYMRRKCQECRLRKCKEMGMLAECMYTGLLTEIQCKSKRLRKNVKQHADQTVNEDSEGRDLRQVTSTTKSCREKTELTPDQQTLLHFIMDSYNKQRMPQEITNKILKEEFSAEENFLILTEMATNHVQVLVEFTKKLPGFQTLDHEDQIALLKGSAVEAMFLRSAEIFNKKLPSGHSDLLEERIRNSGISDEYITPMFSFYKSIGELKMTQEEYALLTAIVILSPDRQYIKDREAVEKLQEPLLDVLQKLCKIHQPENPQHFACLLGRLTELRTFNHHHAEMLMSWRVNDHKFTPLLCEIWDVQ
Sequence of Peroxisome proliferator-activated receptor delta (Homo sapiens) (Q03181 whole entry, looked up): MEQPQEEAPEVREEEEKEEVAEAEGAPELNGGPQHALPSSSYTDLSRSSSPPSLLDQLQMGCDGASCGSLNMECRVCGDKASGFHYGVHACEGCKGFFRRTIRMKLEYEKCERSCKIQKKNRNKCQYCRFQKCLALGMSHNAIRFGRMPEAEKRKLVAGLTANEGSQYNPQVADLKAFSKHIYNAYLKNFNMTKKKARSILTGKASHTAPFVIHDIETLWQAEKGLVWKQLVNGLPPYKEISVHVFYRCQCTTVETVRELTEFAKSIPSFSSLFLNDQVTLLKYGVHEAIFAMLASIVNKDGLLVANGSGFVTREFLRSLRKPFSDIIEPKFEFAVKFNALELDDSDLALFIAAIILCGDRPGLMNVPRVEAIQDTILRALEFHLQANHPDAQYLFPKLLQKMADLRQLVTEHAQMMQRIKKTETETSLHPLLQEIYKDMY
Sequence of Vitamin D3 receptor (Homo sapiens) (P11473 whole entry, looked up): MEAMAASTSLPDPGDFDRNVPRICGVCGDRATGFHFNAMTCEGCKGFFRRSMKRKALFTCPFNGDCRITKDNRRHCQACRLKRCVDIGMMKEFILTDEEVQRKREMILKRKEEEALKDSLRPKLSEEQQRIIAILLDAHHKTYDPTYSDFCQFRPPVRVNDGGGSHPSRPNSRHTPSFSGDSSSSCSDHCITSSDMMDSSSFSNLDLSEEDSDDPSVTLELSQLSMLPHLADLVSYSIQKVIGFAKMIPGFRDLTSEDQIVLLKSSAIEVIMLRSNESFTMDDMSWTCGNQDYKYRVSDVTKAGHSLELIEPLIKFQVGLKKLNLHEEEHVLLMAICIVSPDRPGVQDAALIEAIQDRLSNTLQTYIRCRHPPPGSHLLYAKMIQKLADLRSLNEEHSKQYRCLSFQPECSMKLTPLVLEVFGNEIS

CCC1(c2ccc(N)cc2)CCC(=O)NC1=O (stereo not drawn)
not listed: [17] | [18] | [19] | [20]
inactive: all other assays above

CC(O)CN(CC(C)O)CC(C)O (stereo not drawn)
not listed: [5] | [6] | [7] | [16] | [20]
inactive: all other assays above

CCC/C=N/O
not listed: [17] | [18] | [19] | [20]
inactive: all other assays above

Nc1ncn[nH]1
not listed: [5] | [6] | [7] | [17]
inactive: all other assays above

C[N+](C)(C)C
not listed: [2] | [3] | [18] | [19] | [20]
inactive: all other assays above

CNC(=S)S
not listed: [2] | [3] | [7] | [11]
inactive: all other assays above

Cl
not listed: [2] | [3] | [5] | [6] | [13] | [16] | [18] | [20]
inactive: all other assays above

Brc1ccc(Br)cc1
not listed: [1] | [6] | [7] | [16] | [17] | [20]
inactive: all other assays above

CCNc1nc(Cl)nc(NC(C)(C)C#N)n1
not listed: [2] | [3] | [5] | [6] | [7] | [16] | [20]
inactive: all other assays above
